{"source": "paper PMC4552634", "about": "“A New Set of Chemical Starting Points with Plasmodium falciparum Transmission-Blocking Potential for Antimalarial Drug Discovery” (PLoS ONE, 2015)", "note": "Out of some 13,000 compounds screened, about 3,200 (25%) showed an effect of 50% or more. The list shows a part of the results.", "data": [{"system": "P. falciparum stage V gametocytes", "parameters": "BacTiter-Glo ATP luminescence viability of purified stage V gametocytes in 384-well plates, per cent inhibition versus DMSO", "conditions": "48 h, 5 µM; inhibitor", "units": {"% Inhibition": "%"}, "values": [{"compound": "COc1ccc(CNCc2cccc(-c3ccc(-c4nc5c(C)cccc5[nH]4)cc3)c2)cc1", "note": "[TCMDC-132726]", "% Inhibition": -14.09}, {"compound": "CCOC(=O)c1[nH]c2ccc(F)cc2c1NC(=O)CN1CCN(c2cccc(C(F)(F)F)c2)CC1", "note": "[TCMDC-124048]", "% Inhibition": -41.18}, {"compound": "Cc1cccc2[nH]c(-c3ccc(-c4ccc(CN5CCCC(N)C5)cc4)cc3)nc12", "note": "(stereo not drawn) [TCMDC-133863]", "% Inhibition": 93.4}, {"compound": "O=C(/C=C/c1ccc(Cl)c(Cl)c1)NC1CCN(CCCNC(=O)c2cccc(Cl)c2)CC1", "note": "[TCMDC-133356]", "% Inhibition": 10.9}, {"compound": "c1cncc(Oc2ccc(Nc3ccnc4cc(-c5cccc(CNCCN6CCOCC6)c5)ccc34)cc2)c1", "note": "[TCMDC-138492]", "% Inhibition": 84.98}, {"compound": "COc1ccc(CN(C)CCOc2ccc(NC(=O)c3cccc4c(=O)cc(-c5ccccc5)[nH]c34)cc2)cc1OC", "note": "[TCMDC-131849]", "% Inhibition": 25.38}, {"compound": "COc1ccc(Cl)cc1N1CCN(CCCNC(=O)c2ccc(-c3nc4cc(Cl)c(C)cc4[nH]3)s2)CC1", "note": "[TCMDC-140032]", "% Inhibition": 3.429}, {"compound": "CC(C)COc1ccc(Cl)cc1Cc1nc(-c2nc3nc(N4CCN(C)CC4)ccc3[nH]2)cs1", "note": "[TCMDC-136876]", "% Inhibition": 6.698}, {"compound": "O=C(/C=C/c1ccc(Cl)c(Cl)c1)N1CCC(CN2CCC(c3c[nH]c4ccc(O)cc34)CC2)CC1", "note": "[TCMDC-139786]", "% Inhibition": 94.36}, {"compound": "COCC(=O)Nc1nc2ccccc2[nH]1", "note": "[TCMDC-125535]", "% Inhibition": -0.9845}, {"compound": "COc1cc2ncnc(Nc3ccc(OC(F)(F)c4ccccc4)cc3)c2cc1OC", "note": "[TCMDC-131925]", "% Inhibition": 12}, {"compound": "CC(C)CNC(=O)c1ccnc(-c2ccc(CNC3Cc4ccccc4C3)cc2)c1", "note": "[TCMDC-134254]", "% Inhibition": 4.563}, {"compound": "Cc1cccn2c(=O)c3cc(C(=O)NC(C)c4ccccc4)c(=N)n(CCc4ccccc4)c3nc12", "note": "(stereo not shown) [TCMDC-124469]", "% Inhibition": -59.42}, {"compound": "COc1ccc(-n2ccnc2SCC(=O)Nc2cc(C)ccc2C)c(OC)c1", "note": "[TCMDC-123824]", "% Inhibition": -3.768}, {"compound": "CC(=O)c1ccc2c(c1)C(NC(=O)c1cccc(Cl)c1Cl)C(CO)C(C)(C)O2", "note": "(stereo not shown) [TCMDC-138988]", "% Inhibition": -12.37}, {"compound": "c1ccc2sc(Sc3ncnc4sccc34)nc2c1", "note": "[TCMDC-125539]", "% Inhibition": 99.53}, {"compound": "Cc1ccc(O)cc1Nc1ccnc2cc(-c3cccc(CNCCS(C)(=O)=O)c3)ccc12", "note": "[TCMDC-138472]", "% Inhibition": -16.38}, {"compound": "CCOC(=O)C(=CNc1ccc(Cc2cnc(N)nc2N)cc1CC)C(=O)OCC", "note": "[TCMDC-137346]", "% Inhibition": 53.58}, {"compound": "CC(=O)NC1=NC(C)(C)N(OCc2ccc(Cl)c(Cl)c2)C(NC(C)=O)=N1", "note": "[TCMDC-131594]", "% Inhibition": -1.877}, {"compound": "CCCCCCC(N)c1ccc(OCCCOc2ccc(C(N)CCCCCC)cc2)cc1", "note": "(stereo not shown) [TCMDC-137621]", "% Inhibition": 121.4}, {"compound": "CCOc1ccc(-c2nonc2NC(=O)c2ccccc2Cl)cc1OCC", "note": "[TCMDC-125205]", "% Inhibition": 48.31}, {"compound": "Nc1c2nc(-c3c(F)cccc3Cl)[nH]c(=O)c2nc(=O)n1-c1ccccc1", "note": "[TCMDC-124052]", "% Inhibition": 4.598}, {"compound": "O=C(C=Cc1ccc(Cl)c(Cl)c1)NCCCCCN1CCC(CCCNC(=O)/C=C/c2ccccc2)CC1", "note": "[TCMDC-139571]", "% Inhibition": -9.203}, {"compound": "CCOc1cc(C(=O)Nc2ccc(-c3nc4ccccc4[nH]3)cc2)cc(OCC)c1OCC", "note": "[TCMDC-125676]", "% Inhibition": -48.5}, {"compound": "Cc1cc(OCc2ccncc2)cc2c1C(=O)CC(C)(C)O2", "note": "[TCMDC-131314]", "% Inhibition": 21.7}, {"compound": "Cn1cncc1-c1cc2c(Nc3ccc(OCc4ccccc4)cc3)ncnc2cn1", "note": "[TCMDC-137188]", "% Inhibition": -27.44}, {"compound": "CCCCCn1c(Sc2ccc(C#N)c([N+](=O)[O-])c2)nnc1-c1ccc(OC)cc1", "note": "[TCMDC-135603]", "% Inhibition": 31.95}, {"compound": "COc1ccccc1CCNc1nc(C)cc(N[C@@H](Cc2ccccc2)C(=O)NCCOc2ccccc2)n1", "note": "[TCMDC-134862]", "% Inhibition": 100.5}, {"compound": "COc1ccc(CNC2CCN(C)CC2)cc1-c1ccc(S(=O)(=O)NC2CCC2)s1", "note": "[TCMDC-132254]", "% Inhibition": 75.62}, {"compound": "CCn1c(-c2nonc2N)nc2c(-c3cccc(NC(=O)NC45CC6CC(CC(C6)C4)C5)c3)ncc(OCCCN)c21", "note": "[TCMDC-136246]", "% Inhibition": 20.74}, {"compound": "Cc1cccc2[nH]c(-c3ccc(-c4cccc(CNCCc5ccncc5)c4)cc3)nc12", "note": "[TCMDC-132850]", "% Inhibition": -15.09}, {"compound": "Fc1ccc2nc(-c3ccc(-c4ccc(CN5CCCCC5)cc4)s3)[nH]c2c1", "note": "[TCMDC-133897]", "% Inhibition": -55.88}, {"compound": "CCNc1cc(C(=O)N[C@@H](Cc2ccccc2)[C@H](O)CN[C@@H]2CCc3ccccc32)cc(N2CCCCS2(=O)=O)c1", "note": "[TCMDC-134706]", "% Inhibition": 14.74}, {"compound": "CCCCN(CCCC)CCNC(=O)c1cccc(NC(=O)N2CCc3cc(SC)c(C(F)(F)F)cc32)c1", "note": "[TCMDC-139012]", "% Inhibition": -13.47}, {"compound": "O=[N+]([O-])c1cccc(-c2ccc(C=NNc3cc(N4CCCC4)nc(N4CCCC4)n3)o2)c1", "note": "[TCMDC-124053]", "% Inhibition": 34.95}, {"compound": "Oc1ccc(-c2cc(-c3ccc(O)cc3)nc(-c3ccccc3)n2)cc1", "note": "[TCMDC-123851]", "% Inhibition": -22.65}, {"compound": "CCCc1cc(Cc2cnc(N)nc2N)cc(CC)c1O", "note": "[TCMDC-138059]", "% Inhibition": -83.65}, {"compound": "CN1CCC(Oc2cc(CN3CC[C@H](NC(=O)c4ccc(Cl)c(Cl)c4)C3)ccc2I)C1", "note": "(stereo partly shown) [TCMDC-140266]", "% Inhibition": 15.84}, {"compound": "Cc1cccc2[nH]c(-c3cccc(-c4cccc(NC(=O)CN5CCN(C)CC5)c4)c3)nc12", "note": "[TCMDC-136982]", "% Inhibition": 18.86}, {"compound": "C=CCn1c(Sc2ccc(C#N)c([N+](=O)[O-])c2)nnc1-c1cc(OC)cc(OC)c1", "note": "[TCMDC-135590]", "% Inhibition": 71.82}, {"compound": "COc1ccccc1CCNc1nc(C)cc(N[C@@H](Cc2ccccc2)C(=O)NCc2cccs2)n1", "note": "[TCMDC-134802]", "% Inhibition": 51.92}, {"compound": "O=C1CCCN1CCCNCc1ccc(-c2cccc(-c3nc4ccc(F)cc4[nH]3)c2)cc1", "note": "[TCMDC-132750]", "% Inhibition": -14.96}, {"compound": "OC(CNc1ccnc(Nc2cccc(CCN3CCOCC3)c2)n1)c1ccccc1", "note": "(stereo not shown) [TCMDC-136463]", "% Inhibition": 12.7}, {"compound": "CCOc1ccc(-n2nc3c(Cl)nnc(-c4ccccc4)c3c2-c2ccccc2)cc1", "note": "[TCMDC-123899]", "% Inhibition": -2.574}, {"compound": "CN(C)c1c(CNCCCCCCNCc2ccc3ccccc3c2N(C)C)ccc2ccccc12", "note": "[TCMDC-137834]", "% Inhibition": 115.6}, {"compound": "CCCC(CNCc1cccc(I)c1)CNc1cc(=O)c2ccccc2[nH]1", "note": "(stereo not drawn) [TCMDC-139433]", "% Inhibition": 23.15}, {"compound": "CCCNCc1ccc(-c2ccc(CN(C(=O)c3nn(-c4ccccc4)nc3C)C3CCOCC3)cc2)nc1", "note": "[TCMDC-141547]", "% Inhibition": 9.201}, {"compound": "COc1ccc2nc(-c3cccc(C)n3)nc(Nc3ccncc3)c2c1", "note": "[TCMDC-134670]", "% Inhibition": 106.1}, {"compound": "CCCCN(CCCC)CCCCNc1c2ccccc2nc2ccccc12", "note": "[TCMDC-137461]", "% Inhibition": 102}, {"compound": "COc1cccc(-c2cccc(CNC3CCN(CC4Cn5c(=O)ccc6ccc(F)c4c65)CC3)c2)c1", "note": "(stereo not shown) [TCMDC-134412]", "% Inhibition": 5.028}, {"compound": "COc1ccc(NC(=O)c2ccc(-c3ccc(-c4cccnc4)cc3)c(C)c2)cc1OCCN(C)C", "note": "[TCMDC-138989]", "% Inhibition": 38.05}, {"compound": "COc1ccc(Br)cc1/C=C/C(=O)Nc1cccc(C2CCCN(C)C2)c1", "note": "(stereo not drawn) [TCMDC-133710]", "% Inhibition": 13.98}, {"compound": "Cc1cc(Nc2cccc(C(F)(F)F)c2)nc(Nc2cccc(C(F)(F)F)c2)n1", "note": "[TCMDC-124213]", "% Inhibition": -15.06}, {"compound": "O=C(Nc1ccc(-c2cccc(CN3CCC(O)CC3)c2)cc1)c1cccc(Cl)c1", "note": "[TCMDC-132665]", "% Inhibition": -3.105}, {"compound": "c1ccc(-c2nc(NCCCn3ccnc3)cc(-c3ccncc3)n2)cc1", "note": "[TCMDC-125417]", "% Inhibition": 49.28}, {"compound": "COc1cc(NC(=O)c2ccc(-c3ccc(C(C)=O)cc3)s2)ccc1OCCN1CCCC1", "note": "[TCMDC-138864]", "% Inhibition": -4.371}, {"compound": "CC(C)N1CCC(N(Cc2ccc(-c3ccc(C(F)(F)F)cc3)cc2)C(=O)Cn2c(SCc3cccc(F)c3F)cc(=O)c3c2CCC3)CC1", "note": "[TCMDC-141320]", "% Inhibition": 98.3}, {"compound": "O=C(CCCc1ccccc1)Nc1cccc(N2CCC(N3CCN(c4ccccc4O)CC3)CC2)c1", "note": "[TCMDC-124664]", "% Inhibition": -59.43}, {"compound": "COc1ccc2nc(C)cc(Nc3ccc(Oc4ccc(Cl)c5ccccc45)c(Cl)c3)c2c1", "note": "[TCMDC-123856]", "% Inhibition": 5.816}, {"compound": "COc1ccc2nc3cc(Cl)ccc3c(Nc3ccc(O)c(CN4CC5CCC(CC5)C4)c3)c2c1.Cl", "note": "[TCMDC-142013]", "% Inhibition": -78.53}, {"compound": "COc1ccc(CN2CCC(CNCc3cccc(-c4ccccc4)c3)CC2)cc1", "note": "[TCMDC-141349]", "% Inhibition": 97.96}, {"compound": "COc1cccc(CN2CCC(CCOC(c3ccccc3)c3ccc(Cl)cc3)CC2)c1O", "note": "(stereo not drawn) [TCMDC-136040]", "% Inhibition": -76.2}, {"compound": "Cc1nc(Nc2ccncc2)cc(-c2ccncc2)n1", "note": "[TCMDC-124589]", "% Inhibition": -12.99}, {"compound": "O=C(NCC1CCCCC1)c1cc(=O)c2ccccc2o1", "note": "[TCMDC-123621]", "% Inhibition": 8.117}, {"compound": "O=C(/C=C/c1ccc(C(F)(F)F)cc1)N1CCc2cc3nccc(N4CCN5CCC[C@H]5C4)c3cc21", "note": "[TCMDC-140045]", "% Inhibition": 20.84}, {"compound": "CN1CCN(CCCN(Cc2ccc(-c3cccc(CNCc4ccc5c(c4)OCO5)c3)cc2)C(=O)Nc2ccccc2)CC1", "note": "[TCMDC-140606]", "% Inhibition": 65.32}, {"compound": "CO/C(=C\\C=C\\c1cc2cc(Cl)c(Cl)cc2[nH]1)C(=O)NCCCN1CCN(c2ccc(OC)cc2)CC1", "note": "[TCMDC-139175]", "% Inhibition": -57.04}]}]}
